Results on 7 molecules are retold here after PubChem BioAssay (NCI).

Each structure is given as a SMILES string. The panel holds about 83,000 compounds, 20% with a hit somewhere; the sample as a whole holds those more often.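 96-well plates, one dose, 48 hours. Percent growth reported; active if below 10.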 Unmarked numbers belong to inactive results. The source made the active and inactive calls.

Among the test systems are DU-145 prostate; K-562 leukemia; MALME-3M melanoma; MDA-MB-231 breast; RXF 393 renal; SF-268 CNS; SF-295 CNS; SF-539 CNS; UACC-257 melanoma; M14 melanoma; HCT-15 colon; HT29 colon; SNB-75 CNS; SNB-19 CNS; U251 CNS; PC-3 prostate; SK-MEL-5 melanoma; UACC-62 melanoma; LOX IMVI melanoma; SK-MEL-28 melanoma.
Holding throughout (experiment): NCI-60 one-dose screen, 48 h (100 = growth as untreated, 0 = no growth, -100 = all killed)
Details in all cases: 10 µM unless noted

Turning to `CN1CCN(CCCCCC(=O)Nc2nc(-c3cccc(NS(=O)(=O)c4cccc5c(N(C)C)cccc45)c3)cs2)CC1`, the growth in the assay on DU-145 prostate was 84.8%; with K-562 leukemia, 7.02% (active); in the assay with MALME-3M melanoma, 17.5%; with MDA-MB-231 breast, 68.8%; with RXF 393 renal it was 50.9%; in the assay on SF-268 CNS, 90.9%. Besides, the growth in the assay on SF-295 CNS was 35.6%; with SF-539 CNS, 58.2%; in the assay with UACC-257 melanoma, 42.7%; in the assay with M14 melanoma, -28.7% (active); in the assay with HCT-15 colon, 23.1%; with HT29 colon it was 15.8%. Also, the growth in the assay on SNB-75 CNS is 76.7%; in the assay with SNB-19 CNS, 83.7%; in the assay with U251 CNS, 65%; in the assay on PC-3 prostate, 67.4%; in the assay on SK-MEL-5 melanoma, 71%; with UACC-62 melanoma, 83.2%. The growth in the assay with LOX IMVI melanoma was -84.8% (active); in the assay on SK-MEL-28 melanoma, -61.1% (active).

Consider `CCOC(=O)C1=C(C)NC(C)=C(C(=O)OC(C)C)C1c1cccc(C#N)c1` (stereo not given), for which the growth in the assay with DU-145 prostate is 104%; with K-562 leukemia, 93.9%; in the assay with MALME-3M melanoma, 97.2%; in the assay on MDA-MB-231 breast, 95.2%; in the assay with RXF 393 renal, 90.8%; in the assay on SF-268 CNS, 96.9%. Besides, the growth in the assay with SF-295 CNS is 106%; with SF-539 CNS, 104%; in the assay with UACC-257 melanoma, 104%; with M14 melanoma it was 105%; in the assay with HCT-15 colon, 99.1%; in the assay with HT29 colon it was 108%. The growth in the assay with SNB-75 CNS is 84.5%; with SNB-19 CNS, 101%; in the assay with U251 CNS it was 100%; with PC-3 prostate, 87.2%; with SK-MEL-5 melanoma, 99.6%; with UACC-62 melanoma, 93.3%. In addition, the growth in the assay with LOX IMVI melanoma is 95.2%; in the assay on SK-MEL-28 melanoma it was 105%.

For the molecule `NS(=O)(=O)c1ccc(CCn2c(-c3ccc(C(=O)O)cc3)nc(-c3ccccc3)c2-c2ccccc2)cc1`, the growth is 102% in the assay on DU-145 prostate; 96.8% in the assay with K-562 leukemia; 97.9% with MALME-3M melanoma; 92.6% in the assay on MDA-MB-231 breast; 104% in the assay on RXF 393 renal; 93.8% in the assay on SF-268 CNS. In addition, the growth with SF-295 CNS is 101%; with SF-539 CNS, 99.1%; in the assay with UACC-257 melanoma it was 105%; with M14 melanoma, 105%; in the assay on HCT-15 colon, 94.5%; in the assay with HT29 colon, 106%. Further, the growth in the assay with SNB-75 CNS was 86.1%; in the assay on SNB-19 CNS it was 102%; in the assay with U251 CNS, 110%; in the assay on PC-3 prostate, 93.5%; in the assay with SK-MEL-5 melanoma it was 99.1%; in the assay on UACC-62 melanoma it was 94.2%. Besides, the growth in the assay on LOX IMVI melanoma and with SK-MEL-28 melanoma was 102% each time.

In the case of `CC(C)(C)OC(=O)NCc1ccc(CNc2c([N+](=O)[O-])cnc3ccccc23)cc1`, the growth with DU-145 prostate was 77.4%; in the assay with K-562 leukemia it was 28.5%; in the assay with MALME-3M melanoma, 86.4%; in the assay on MDA-MB-231 breast, 72.8%; in the assay with RXF 393 renal, 105%; with SF-268 CNS it was 77%. In addition, the growth is 33.4% in the assay on SF-295 CNS; 82.8% in the assay on SF-539 CNS; 49% in the assay on UACC-257 melanoma; 76% in the assay on M14 melanoma; 74% in the assay on HCT-15 colon; 83.8% in the assay on HT29 colon. Moreover, the growth in the assay on SNB-75 CNS is 57.1%; in the assay with SNB-19 CNS, 70.8%; in the assay on U251 CNS, 87.4%; in the assay with PC-3 prostate it was 68.9%; in the assay on SK-MEL-5 melanoma it was 2.87% (active); with UACC-62 melanoma it was 58.4%. Besides, the values for the growth in the assay with LOX IMVI melanoma and in the assay with SK-MEL-28 melanoma were 35.4% and 89.4%, respectively.

On to `NS(=O)(=O)c1ccc(Nc2nc(Nc3ccccc3)nc(N3N=C(c4ccc(Cl)cc4)CC3c3ccc(Cl)cc3)n2)cc1` (stereo not given), for which the growth in the assay with DU-145 prostate is 50.4%; with K-562 leukemia, 32.5%; in the assay on MALME-3M melanoma it was 42.5%; in the assay with MDA-MB-231 breast, 54.3%; in the assay with RXF 393 renal, -3.26% (active); in the assay with SF-268 CNS, 59.4%. The growth with SF-295 CNS was 56.7%; in the assay on SF-539 CNS, 58%; in the assay on UACC-257 melanoma, 65.8%; with M14 melanoma, 34.6%; in the assay on HCT-15 colon, 36.6%; with HT29 colon, 9.63% (active). The growth was 68% in the assay with SNB-75 CNS; 61.1% with SNB-19 CNS; 61.3% in the assay on U251 CNS; 43% with PC-3 prostate; 51.9% in the assay on SK-MEL-5 melanoma; 97.6% in the assay on UACC-62 melanoma. The growth in the assay with LOX IMVI melanoma is 12.6%; with SK-MEL-28 melanoma, 47.1%.

As for `CCN(CC)S(=O)(=O)c1ccc(-c2nc(C(Cl)Cl)nc3cc(C)nn23)cc1`, the growth was 15.9% in the assay with DU-145 prostate; 8.36% (active) with K-562 leukemia; -7.09% (active) in the assay with MALME-3M melanoma; -0.482% (active) in the assay on MDA-MB-231 breast; 13.3% in the assay on RXF 393 renal; 56.1% in the assay on SF-268 CNS. Moreover, the growth in the assay with SF-295 CNS is 48%; in the assay with SF-539 CNS, 50.7%; with UACC-257 melanoma, 59.3%; in the assay on M14 melanoma, 4.27% (active); in the assay with HCT-15 colon it was 1.86% (active); in the assay with HT29 colon it was 5.07% (active). In addition, the growth in the assay on SNB-75 CNS was 46.7%; in the assay on SNB-19 CNS, 46.2%; with U251 CNS, 8.28% (active); in the assay on PC-3 prostate it was 31.1%; with SK-MEL-5 melanoma, 78.3%; in the assay with UACC-62 melanoma, 49.9%. Moreover, the growth with LOX IMVI melanoma was 35.6%; in the assay on SK-MEL-28 melanoma, 23.3%.

As to `CCOC(=O)c1c(NC(=O)c2ccc(C(F)(F)F)cc2)sc2c3c(ccc12)OCN(C)C3`, the growth in the assay with DU-145 prostate is 21.6%; with K-562 leukemia it was -28.3% (active); in the assay with MALME-3M melanoma, 72.6%; in the assay on MDA-MB-231 breast, 10.9%; in the assay on RXF 393 renal it was -70% (active); in the assay with SF-268 CNS it was 63.6%. For the same molecule, the growth is 66.2% in the assay with SF-295 CNS; -73.1% (active) in the assay on SF-539 CNS; 71.6% in the assay on UACC-257 melanoma; 30.1% in the assay on M14 melanoma; -38.2% (active) in the assay with HCT-15 colon; -81% (active) in the assay with HT29 colon. Further, the growth in the assay on SNB-75 CNS is 69.7%; with SNB-19 CNS, 26.7%; in the assay with U251 CNS, -72.5% (active); with PC-3 prostate it was 65.3%; with SK-MEL-5 melanoma, 94.7%; in the assay with UACC-62 melanoma it was 88%. Also, the growth is -95.1% (active) in the assay on LOX IMVI melanoma and 95.8% in the assay on SK-MEL-28 melanoma.
